System: Carnobacterium 1 (Carnobacterium gallinarum)
Assay: relative growth (AUC of 72 h growth curve relative to DMSO control, dAUC) (ratio); higher = more growth (less inhibition), active = hit call of the paper
Conditions: 20 µM;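 active = growth AUC significantly below the DMSO wells by Dunnett test; inactive = the rest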
Protocol: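 Environmental bacterial isolates (Iceland stream sediment and Silwood Park soil) and whole stream-sediment communities were grown in LB from a 1:100 dilution with each pesticide at 20 µM (1% DMSO). A600 was read hourly for 72 h and the area under a spline-fitted growth curve (AUC) was computed. dAUC is the mean AUC of 3 biological replicates divided by the mean AUC of the DMSO controls. Significance was tested by Dunnett's test against the DMSO control.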

SMILES | relative growth
CN/C(=N/CC1CCOC1)N[N+](=O)[O-] (stereo not given) | 1.46 (inactive)
COC(=O)NC(=S)Nc1ccccc1NC(=S)NC(=O)OC | 0.745 (inactive)
CC1(C(=O)Nc2ccc(O)c(Cl)c2Cl)CCCCC1 | 0.935 (inactive)
CC(Oc1ccc(Oc2nc3ccc(Cl)cc3o2)cc1)C(=O)O (stereo not given) | 1.36 (inactive)
O=C1C=C(N(Cc2ccc(Cl)nc2)CC(F)F)CO1 | 1.06 (inactive)
Cc1cc(C(C#N)c2ccc(Cl)cc2)c(Cl)cc1NC(=O)c1cc(I)cc(I)c1O (stereo not given) | 0.0215 (active)
CC(C)(C)c1ccc(CSc2cnn(C(C)(C)C)c(=O)c2Cl)cc1 | 1.3 (inactive)
Cc1cc(C)nc(Nc2ccccc2)n1 | 1.1 (inactive)
COc1cc(C)c(C(=O)c2c(OC)ccc(Br)c2C)c(OC)c1OC | 1.4 (inactive)
CN/C(=N\[N+](=O)[O-])NCc1cnc(Cl)s1 | 0.918 (inactive)
CCOP(=S)(OCC)Oc1cc(C)nc(C(C)C)n1 | 0.908 (inactive)
CC(C1CC1)C(O)(Cn1cncn1)c1ccc(Cl)cc1 (stereo not given) | 1.34 (inactive)
Cc1nnc(-c2ccccc2)c(=O)n1N | 0.953 (inactive)
CC1(C)C(C(=O)OC(C#N)c2cccc(Oc3ccccc3)c2)C1(C)C (stereo not given) | 1.18 (inactive)
COC(=O)N(C(=O)N1CO[C@@]2(C(=O)OC)Cc3cc(Cl)ccc3C2=N1)c1ccc(OC(F)(F)F)cc1 | 1.15 (inactive)
CC1(C)[C@H](C(=O)O[C@H](C#N)c2cccc(Oc3ccccc3)c2)[C@@H]1C=C(Br)Br | 1.47 (inactive)
CCCN(CCC)C(=O)SCc1ccccc1 | 1.04 (inactive)
CCCCc1c(C)nc(NCC)nc1OS(=O)(=O)N(C)C | 0.861 (inactive)
Clc1ccc(C(c2ccc(Cl)cc2)C(Cl)(Cl)Cl)cc1 | 1.1 (inactive)
O=C(Nc1ccc(F)cc1F)c1cccnc1Oc1cccc(C(F)(F)F)c1 | 1.1 (inactive)

SMILES | relative growth
Cc1ccc(/N=C/N(C)/C=N/c2ccc(C)cc2C)c(C)c1 | 1.24 (inactive)
CC(C)OC(=O)C(C(=O)OC(C)C)=C1SCCS1 | 0.826 (inactive)
CC1(C)C(C=C(Cl)Cl)C1C(=O)OC(C#N)c1ccc(F)c(Oc2ccccc2)c1 (stereo not given) | 0.865 (inactive)
O=C1C2CC=CCC2C(=O)N1SC(Cl)(Cl)Cl (stereo not given) | 1.19 (inactive)
CC(C)N1C(=O)N(c2ccccc2)CS/C1=N\C(C)(C)C | 0.913 (inactive)
C#CCN1C(=O)COc2cc(F)c(N3C(=O)C4=C(CCCC4)C3=O)cc21 | 0.92 (inactive)
COCc1cnc(C2=NC(C)(C(C)C)C(=O)N2)c(C(=O)O)c1 (stereo not given) | 0.837 (inactive)
O=[N+]([O-])/N=C1\NCCN1Cc1ccc(Cl)nc1 | 1.26 (inactive)
CNC(=O)Oc1cccc2ccccc12 | 1.1 (inactive)
CC1(C)C(C=C(Cl)Cl)C1C(=O)OC(C#N)c1cccc(Oc2ccccc2)c1 (stereo not given) | 1.32 (inactive)
COCC(=O)N(c1c(C)cccc1C)[C@H](C)C(=O)OC | 1.12 (inactive)
COP(=O)(NC(C)=O)SC (stereo not given) | 1.08 (inactive)
CCCCOC(=O)[C@H](C)Oc1ccc(Oc2ccc(C#N)cc2F)cc1 | 0.961 (inactive)
COc1ccc(C(=CC(=O)N2CCOCC2)c2ccc(Cl)cc2)cc1OC (mixture of isomers) | 1.56 (inactive)
CS(=O)(=O)c1cc(C(F)(F)F)ccc1C(=O)c1cnoc1C1CC1 | 1.43 (inactive)
CCC(C)(C)C(=O)OC1=C(c2ccc(Cl)cc2Cl)C(=O)OC12CCCCC2 | 1.13 (inactive)
N#CCNC(=O)c1cnccc1C(F)(F)F | 1.06 (inactive)
N#Cc1sc2c(=O)c3ccccc3c(=O)c=2sc1C#N | 0.62 (inactive)
COP(N)(=O)SC (stereo not given) | 0.69 (inactive)
CO/N=C(/C(=O)OC)c1ccccc1CO/N=C(\C)c1cccc(C(F)(F)F)c1 | 0.975 (inactive)

— the supplement of paper PMC12067926
